# BAZ2B inh: qHTS Assay for Inhibitors of BAZ2B. Bromodomain adjacent to zinc finger domain protein 2B (Homo sapiens), Q9UIF8. AlphaScreen BAZ2B-H3K14Ac peptide displacement. Potency, µM (titrated, usually from 114 µM), inactives show at the highest dose activity change, negative = inhibition, hits mostly inhibitors. actives 4.4% (n = 360,000). AID 504333, 2011; note: potency is the fitted concentration of half-maximal effect; % is set by controls: 0 for no effect and ±100 for the full control effect; nearly all actives have a fitted effect of over 60% in size
#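 Complex of BAZ2B and biotin-H3K14Ac (50 nM apiece) forms over 30 min at RT, then faces library compounds up to 110 uM for another 30 min; AlphaScreen beads added, 20 min dark incubation, luminescence read.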
# CtBP-E1A blk: qHTS Assay for Inhibitors of the CtBP/E1A Interaction; AlphaScreen GST-E1A/His-CtBP binding, 1536-well; hits give low values; CtBP / adenovirus E1A interaction (AlphaScreen); activity change, % (concentration not given with the values); actives 0.49% (n = 340,000); in the data active = activity change below about -65%; inconclusive = mostly about -30% to -63%; note: % is set by controls: 0 for no effect and ±100 for the full control effect
#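 AlphaScreen with 125 nM GST-E1A and 125 nM His-CtBP (5X stocks) in Tris pH 8.0, 300 mM NaCl, BSA, Tween 20, TCEP. Compounds preincubated 2 h at 37 deg C, then glutathione donor/nickel acceptor beads added for 1 h at 37 deg C in dark.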
# G9a block: qHTS Assay for Inhibitors of Histone Lysine Methyltransferase G9a; Histone-lysine N-methyltransferase EHMT2 (Homo sapiens), Q96KQ7; G9a H3K9 monomethylation, AlphaScreen, 2 h; Potency, µM (series often up to 102 µM), inactives show at the highest dose activity, negative = inhibition, hits mostly inhibitors; actives 8.8% (n = 350,000); AID 504332, 2011; note: potency is the fitted concentration of half-maximal effect; % is set by controls: 0 for no effect and ±100 for the full control effect; nearly all actives have a fitted effect of over 75% in size
#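 Quantitative HTS format: methyltransferase activity on a biotin-tagged H3K9 peptide is measured by AlphaScreen, using a rabbit anti-monomethyl-H3K9 antibody with streptavidin donor and anti-IgG acceptor beads. Final levels are 20 nM enzyme, 500 nM peptide, 20 uM SAM; 2 h RT.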
# JMJD2A Tudor inh: qHTS Assay for Inhibitors of JMJD2A-Tudor Domain; Lysine-specific demethylase 4A (Homo sapiens), O75164; AlphaScreen JMJD2A-Tudor / H3K4me3 peptide binding; Potency, µM (titrated, usually from 114 µM), for inactives: at the highest dose activity change, negative = inhibition, actives largely listed as inhibitors; actives 4.4% (n = 390,000); AID 504339, 2011; note: potency is the fitted concentration of half-maximal effect; % is set by controls: 0 for no effect and ±100 for the full control effect; nearly all actives have a fitted effect of over 50% in size
# Target sequence (O75164 whole entry, looked up, the tested form may be a part): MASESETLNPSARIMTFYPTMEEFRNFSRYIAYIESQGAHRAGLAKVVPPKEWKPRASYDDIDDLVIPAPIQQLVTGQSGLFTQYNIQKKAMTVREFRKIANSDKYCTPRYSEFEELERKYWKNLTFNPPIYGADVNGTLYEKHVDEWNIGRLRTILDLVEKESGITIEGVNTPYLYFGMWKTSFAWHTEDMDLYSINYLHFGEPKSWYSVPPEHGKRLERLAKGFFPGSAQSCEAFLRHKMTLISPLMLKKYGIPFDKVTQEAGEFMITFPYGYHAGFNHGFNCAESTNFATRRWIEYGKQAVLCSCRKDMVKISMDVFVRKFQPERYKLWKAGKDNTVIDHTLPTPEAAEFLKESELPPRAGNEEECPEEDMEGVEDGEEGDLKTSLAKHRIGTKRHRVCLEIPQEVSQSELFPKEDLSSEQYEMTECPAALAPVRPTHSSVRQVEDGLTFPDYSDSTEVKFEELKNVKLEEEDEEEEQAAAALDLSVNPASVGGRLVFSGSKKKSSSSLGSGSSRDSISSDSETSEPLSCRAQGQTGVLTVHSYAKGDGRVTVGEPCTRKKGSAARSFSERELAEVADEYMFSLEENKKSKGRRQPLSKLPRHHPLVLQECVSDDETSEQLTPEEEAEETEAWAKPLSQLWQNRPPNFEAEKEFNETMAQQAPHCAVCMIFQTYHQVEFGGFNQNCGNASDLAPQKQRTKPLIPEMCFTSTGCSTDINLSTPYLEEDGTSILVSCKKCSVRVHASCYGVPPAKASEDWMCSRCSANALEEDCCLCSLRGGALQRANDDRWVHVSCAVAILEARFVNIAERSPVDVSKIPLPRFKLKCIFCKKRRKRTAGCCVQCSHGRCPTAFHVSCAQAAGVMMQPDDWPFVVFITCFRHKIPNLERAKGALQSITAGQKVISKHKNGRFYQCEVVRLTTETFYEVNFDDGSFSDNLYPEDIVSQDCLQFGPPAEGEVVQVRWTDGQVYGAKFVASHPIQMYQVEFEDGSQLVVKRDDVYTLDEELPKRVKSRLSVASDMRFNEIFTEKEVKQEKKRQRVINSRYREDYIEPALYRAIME
# HP1b chromo inh: HTS for Inhibitors of HP1-beta Chromodomain Interactions with Methylated Histone Tails | Chromobox protein homolog 1 (Homo sapiens), P83916 | AlphaScreen HP1-beta / biotin-H3K9me3 peptide binding | Potency, µM (doses to about 114 µM), for inactives: at the top dose activity change, negative = inhibition, usual class: inhibitors | actives 0.56% (n = 390,000) | AID 540317, 2011; note: potency is the fitted concentration of half-maximal effect; nearly all actives have a fitted effect of over 70% in size
#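 Compound inhibition of the preformed complex between 50 nM HP1-beta and 50 nM biotinylated H3K9me3 peptide was read by AlphaScreen. Buffer was PBS pH 7.4 with 0.01% Tween-20. Incubations ran 30 min at room temperature, with 10 ug/mL donor/acceptor beads.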
# Six1-Eya2 blk: qHTS Assay for Inhibitors of the Six1/Eya2 Interaction; Homeobox protein SIX1 (Homo sapiens) + Protein phosphatase EYA2 (Homo sapiens), …; AlphaScreen GST-Six1/His-Eya2 binding, biochemical; hits give low values; actives 0.56% (n = 360,000); activity change, % (no concentration beside the values); in the data active = activity change below about -65%; inconclusive = mostly about -30% to -63%; note: % is set by controls: 0 for no effect and ±100 for the full control effect
#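 AlphaScreen with GST-Six1 and His-Eya2 (5X mix: 250 nM and 500 nM), glutathione donor and nickel acceptor beads; buffer 50 mM Tris pH 8.0, 300 mM NaCl, 1 mM TCEP; 1 h at 37 C in the dark.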
# Active calls of the source: *; u = inconclusive; x = no result given; [ ] = another dose, or the depositor's remark. Hits are enriched below; roughly 10% of the tested compounds scored in any of these assays. Unless noted, calls come from the whole dose curve; as a rule, active = well fitted inhibition curve with a large enough effect; inconclusive = small, poorly fitted or top-dose-only effect; inactive = no such curve, though single readings can be large or run the other way.
SMILES,BAZ2B inh,CtBP-E1A blk,G9a block,JMJD2A Tudor inh,HP1b chromo inh,Six1-Eya2 blk
Cc1ccc(-n2ncc3c(=O)[nH]c(SCC(=O)N4CCOCC4)nc32)cc1,-3.2%,6.7,-48.7%,-3.0%,14.4%,1.7
Cn1cnc2cc(NCc3ccccc3Cl)ccc21,-31.1%,-4.6,50.1µM*,u,-7.3%,-8.3
O=C(CSc1nnc(-c2ccc(F)cc2)o1)N1CCCC1,-11.0%,3.6,7.0%,4.6%,14.5%,0.5
CCC(CC)c1nnc(NC(=O)Cc2ccccc2[N+](=O)[O-])s1,-28.1%,0.0,39.8µM*,-12.7%,-9.4%,0.0
O=C1CCC2=C1C1(CCCC1)N=C(Nc1nc3ccccc3o1)N2,x,x,x,-22.0%,x,x
O=C(Nc1sc2c(c1C(=O)NCc1ccccc1)CCCC2)c1cc(=O)c2ccccc2o1,-11.7%,x,11.2µM*,-17.7%,u,x
Cn1c(=O)[nH]c(=O)c2c1nc(NCCN)n2CCOc1ccccc1,30.1%,0.7,-5.4%[0.501 µM],-21.8%,4.5%,-19.3
O=C(NCc1ccc(F)cc1)c1c(O)nc2ccccn2c1=O,-2.3%,x,14.3%[59 µM],8.4%,46.5%,x
CC(Oc1ccc(C(=O)c2ccc(F)cc2)cc1)C(=O)N1CCOCC1 (stereo not given),-11.1%,5.7,-12.3%,2.1%,26.5%,-1.5
Cc1cc(S(=O)(=O)N2CCC(N3CCCCC3)CC2)ccc1-n1cnnn1,u,-0.1,50.1µM*,-12.1%,31.7%,0.8
Nc1nc2ccccc2n1C(=O)c1ccccc1,79.4µM*,x,x,-10.7%,36.4%,-6.2
CCOc1cc(N2CCOCC2)c(OCC)cc1NC(=O)C(C)Oc1ccccc1 (stereo not given),x,-29.1,x,35.5µM*,-16.7%[57 µM],-26.0
CCC(=O)OCc1cnc(C)c2oc(=O)c(C(=O)Nc3ccc(CC)cc3)cc12,0.7%,x,20.8%[59 µM],3.3%,32.4%,x
CC1CCN(CCCCOc2ccccc2[N+](=O)[O-])CC1,u,47.9,u,4.47µM*,u,24.7
CNc1ccc(C2(O)C(=O)c3ccccc3C2=O)cc1,2.3%,0.1,11.2%[59 µM],-23.6%,16.6%,0.0
CCOC(=O)c1c(NS(=O)(=O)Cc2ccccc2)sc2c1CCCC2,u,8.3,u,-18.8%,24.9%,-0.9
COc1cccc(CNC(=O)CSC(=S)N2CCCC2)c1,-0.1%,-20.9,-45.1%,-10.8%,3.4%,4.4
COc1cccc(C(=O)N2c3ccc(C)cc3C(C)(c3ccccc3)CC2(C)C)c1 (stereo not given),-13.8%,x,4.6%[59 µM],-16.3%,12.4%,x
N#Cc1nc(-c2ccco2)oc1N1CCN(c2cccc(Cl)c2)CC1,25.1µM*,8.3,u,u,u,u
CCC(=O)Nc1nnc(-c2ccco2)o1,u,-11.6,22.4µM*,44.7µM*,30.6%,-17.7
COc1ccc(NC(=O)C(c2cc3c(cc2[N+](=O)[O-])OCO3)N(C)Cc2ccccc2)cc1 (stereo not given),u,-8.7,79.4µM*,u,u,-29.6
O=C(CN(Cc1ccccc1)S(=O)(=O)c1ccc2c(c1)OCCO2)N/N=C/c1ccc(F)cc1,-16.7%[57.1 µM],1.5,-3.0%,-22.1%,-4.8%,-27.0
CCOc1cc(N2CCOCC2)c(OCC)cc1NC(=O)c1ccccc1C,u,3.4,u,u,-10.4%,2.4
COc1cc(CNCc2ccccn2)ccc1OCc1ccc(Cl)cc1,u,u,9.1%[59 µM],25.1µM*,17.9%,u
O=C(Nc1ccccc1)c1ccc2nc(-c3ccco3)c(-c3ccco3)nc2c1,-34.4%,u,u,50.1µM*,u,u
SMILES,BAZ2B inh,CtBP-E1A blk,G9a block,JMJD2A Tudor inh,HP1b chromo inh,Six1-Eya2 blk
O=C(Cc1ccccc1)Nc1ccc(-c2nnc(-c3ccco3)o2)cc1,-0.8%,-0.4,10.2%[59 µM],-13.2%,23.4%,0.0
COc1ccc(CCNc2oc(COc3ccccc3F)nc2C#N)cc1OC,u,-16.2,44.7µM*,-27.5%[11.4 µM],u,-14.3
O=C(CSc1nnc(-c2ccc(F)cc2)o1)N1CCCc2ccccc21,-7.5%,x,10µM*,-4.8%,5.4%,x
CC1(c2ccccc2)NC(=O)N(CC(=O)NC(=O)NC2CCCC2)C1=O (stereo not given),-33.1%,4.7,-31.2%[59 µM],-16.0%[57.1 µM],9.0%,2.9
COc1ccc(NC(=O)C(Cc2ccccc2)NS(=O)(=O)c2ccc3c(c2)CCN3C(C)=O)cc1 (stereo not given),x,x,u,-7.7%,29.4%,x
N=C1/C(=C/c2ccc(Br)o2)C(=O)N=C2SC(CC(=O)N3CCCC3)=NN12,50.1µM*,x,u,u,9.6%,-9.5
O=C1CCCN1CCCNc1ncnc2c1[nH]c1ccc(Cl)cc12,13.0%,-16.8,-44.2%[59 µM],-1.3%,24.6%,-20.3
CC(=O)c1cc(-c2ccccc2)n(CCC(=O)Nc2ccc(C(C)C)cc2)c1C,u,x,u,-34.0%,23.3%,x
COC(=O)c1cc(=O)n(Cc2ccc3c(c2)OCO3)c(=Nc2ccccc2)s1,u,6.3,u,u,-16.8%,-1.0
O=C1NC2=C(C(=O)CCC2)C(c2ccc([N+](=O)[O-])cc2)N1 (stereo not given),-1.2%,6.6,-6.0%,-2.1%,31.5%,-4.0
CCCn1c(SCC(=O)C(C)(C)C)nc2ccccc21,-14.6%,3.7,35.5µM*,6.3%,46.3%,9.3
Cc1ccc(OCCCCCCN2CCNCC2)cc1,x,-12.4,x,-17.3%,4.9%,-3.4
Cc1cc(N2C(=O)C(O)=C(C(=O)c3cc4ccccc4o3)C2c2ccc([N+](=O)[O-])cc2)no1 (stereo not given),u,x,44.7µM*,-27.7%,5.5%,-3.6
CC(=O)N1C[C@H]2CON(C)[C@H]2C[C@H]1c1ccccc1Br,x,1.5,x,-21.0%,12.2%,1.3
COc1ccc(NC(=O)c2sc3nc4n(c(=O)c3c2C)CCC4)c(OC)c1,-10.7%,x,-34.1%[59 µM],-12.2%,14.4%,x
O=C(CCN1CCc2ccccc2CC1)c1ccc2c(c1)OCCO2,-1.7%,-2.6,2.24µM*,u,-11.0%,-2.5
CCOc1cc(N2CCOCC2)c(OCC)cc1NC(=O)c1nn(CC)c(=O)c2ccccc12,50.1µM*,-3.9,u,50.1µM*,-39.9%,-21.8
Cn1c(N)c(C(=O)COC(=O)c2ccccn2)c(=O)n(C)c1=O,79.4µM*,-21.2,20µM*,79.4µM*,1.9%,7.6
COc1ccc(CCNC(=O)c2oc(=O)c3ccccc3c2-c2ccccc2)cc1OC,-13.1%,x,-8.3%[59 µM],14.9%,42.6%,x
